Laboratory results: PubChem BioAssay AID1159580 (chemical genetic matrix, 2015)
Among all 5,500 compounds or so, about 2,000 (36%) were called active. About 18% were inconclusive and are not listed. Rule as the data show it: active = normalized growth mostly below about 0.91 (no sharp cut-off); inconclusive = no clear call, values can overlap the other calls; inactive = mostly above about 0.92. This is one part of the list.

Assay: chemical genetic growth profiling, strain panel (AID 1159580);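 also: tested at 20 µM; growth read once vehicle control cultures reached saturation at 30 °C; 1 = growth at the plate median or of vehicle wells; lower values mean less growth of the strain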
Conditions: S. cerevisiae deletion strains, growth OD

Measured: normalized growth

CC12CCC(=O)C=C1CCc1ccccc12 (stereo not drawn)
active: locus YER155C, strain BEM2 (second series), stronger effect = lower value 0.849 | locus YLR357W, strain rsc2, stronger effect = lower value 0.844
inactive: locus YAL021C, strain ccr4, stronger effect = lower value 0.992 | locus YAL026C, strain drs2, stronger effect = lower value 0.985 | locus YAL030W, strain snc1, stronger effect = lower value 0.984 | locus YBL061C, strain skt5, stronger effect = lower value 0.981 | locus YBR009C, strain hhf1, stronger effect = lower value 0.985 | locus YBR023C, strain chs3, stronger effect = lower value 0.979 | locus YBR171W, strain sec66, stronger effect = lower value 0.972 | locus YBR231C, strain swc5, stronger effect = lower value 0.985 | locus YBR279W, strain paf1, stronger effect = lower value 0.985 | locus YCL011C, strain gbp2, stronger effect = lower value 0.997 | locus YCL016C, strain dcc1, stronger effect = lower value 0.978 | locus YCL061C, strain MRC1, stronger effect = lower value 0.977 | locus YCL069W, strain vba3, stronger effect = lower value 0.986 | locus YCR088W, strain abp1, stronger effect = lower value 0.966 | locus YDL005C, strain med2, stronger effect = lower value 0.985 | locus YDL040C, strain nat1, stronger effect = lower value 0.967 | locus YDR001C, strain nth1, stronger effect = lower value 0.967 | locus YDR069C, strain doa4, stronger effect = lower value 0.984 | locus YDR137W, strain rgp1, stronger effect = lower value 1.05 | locus YDR159W, strain sac3, stronger effect = lower value 0.955 | locus YDR195W, strain ref2 0.947 | locus YDR297W, strain sur2, stronger effect = lower value 0.978 | locus YDR334W, strain swr1, stronger effect = lower value 0.959 | locus YDR335W, strain msn5, stronger effect = lower value 0.978 | locus YDR392W, strain spt3, stronger effect = lower value 0.825 | locus YEL003W, strain gim4, stronger effect = lower value 0.981 | locus YEL037C, strain rad23, stronger effect = lower value 0.972 | locus YEL061C, strain CIN8 (second series), stronger effect = lower value 0.966 | locus YER015W, strain faa2, stronger effect = lower value 0.986 | locus YER016W, strain bim1, stronger effect = lower value 0.972 | locus YER111C, strain swi4, stronger effect = lower value 0.972 | locus YFR010W, strain ubp6, stronger effect = lower value 0.99 | locus YGL167C, strain pmr1, stronger effect = lower value 0.97 | locus YGL173C, strain kem1, stronger effect = lower value 0.985 | locus YGL227W, strain vid30, stronger effect = lower value 0.979 | locus YGL240W, strain doc1, stronger effect = lower value 0.925 | locus YGL253W, strain hxk2, stronger effect = lower value 0.98 | locus YHR013C, strain ard1, stronger effect = lower value 0.941 | locus YHR027C, strain rpn1, stronger effect = lower value 0.994 | locus YHR142W, strain chs7, stronger effect = lower value 0.978 | locus YJL092W, strain hpr5, stronger effect = lower value 0.974 | locus YJL095W, strain BCK1 (second series), stronger effect = lower value 0.994 | locus YJL115W, strain asf1, stronger effect = lower value 0.977 | locus YJL129C, strain trk1, stronger effect = lower value 0.964 | locus YJL154C, strain vps35, stronger effect = lower value 0.972 | locus YJL164C, strain tpk1, stronger effect = lower value 0.984 | locus YJL166W, strain qcr8, stronger effect = lower value 0.977 | locus YJL187C, strain SWE1, stronger effect = lower value 0.982 | locus YKL160W, strain elf1, stronger effect = lower value 1 | locus YKR026C, strain gcn3, stronger effect = lower value 0.951 | locus YKR091W, strain srl3, stronger effect = lower value 0.971 | locus YLL001W, strain dnm1, stronger effect = lower value 0.968 | locus YLL026W, stronger effect = lower value 0.979 | locus YLL041C, strain sdh2, stronger effect = lower value 0.973 | locus YLR027C, strain aat2, stronger effect = lower value 0.99 | locus YLR221C, strain rsa3, stronger effect = lower value 1.01 | locus YLR258W, strain gsy2, stronger effect = lower value 0.992 | locus YLR262C, strain YPT6 (second series), stronger effect = lower value 1.07 | locus YLR320W, strain mms22, stronger effect = lower value 0.973 | locus YLR342W, strain FKS1, stronger effect = lower value 0.977 | locus YLR370C, strain arc18, stronger effect = lower value 0.984 | locus YLR384C, strain iki3, stronger effect = lower value 0.972 | locus YML120C, strain ndi1, stronger effect = lower value 0.984 | locus YMR058W, strain fet3, stronger effect = lower value 0.982 | locus YMR125W, strain sto1, stronger effect = lower value 0.969 | locus YMR129W, stronger effect = lower value 0.983 | locus YMR205C, strain PFK2, stronger effect = lower value 0.985 | locus YMR231W, strain pep5, stronger effect = lower value 0.977 | locus YNL071W, strain lat1, stronger effect = lower value 0.978 | locus YNL209W, strain ssb2, stronger effect = lower value 0.989 | locus YNL248C, strain rpa49, stronger effect = lower value 0.951 | locus YNL322C, strain KRE1 (second series), stronger effect = lower value 0.962 | locus YNR049C, strain mso1, stronger effect = lower value 0.98 | locus YOR001W, strain rrp6, stronger effect = lower value 0.994 | locus YOR070C, strain gyp1, stronger effect = lower value 0.992 | locus YOR080W, strain dia2, stronger effect = lower value 0.974 | locus YOR083W, strain WHI5, stronger effect = lower value 1 | locus YOR106W, strain vam3, stronger effect = lower value 1 | locus YOR265W, strain rbl2, stronger effect = lower value 0.984 | locus YOR270C, strain vph1, stronger effect = lower value 0.931 | locus YOR290C, strain snf2, stronger effect = lower value 0.933 | locus YPL051W, strain arl3, stronger effect = lower value 0.994 | locus YPL078C, strain atp4, stronger effect = lower value 0.977 | locus YPL106C, strain sse1, stronger effect = lower value 0.973 | locus YPL240C, strain hsp82, stronger effect = lower value 0.985

FC(F)(F)Oc1ccc(OCc2n[nH]c(=S)n2-c2ccc(Cl)cc2)cc1
inactive: locus YAR019C, strain CDC15, stronger effect = lower value 0.984 | locus YBL105C, strain PKC1, stronger effect = lower value 0.986 | locus YBR135W, strain CKS1, stronger effect = lower value 0.989 | locus YBR136W, strain MEC1, stronger effect = lower value 0.996 | locus YBR160W, strain CDC28, stronger effect = lower value 0.991 | locus YDL017W, strain CDC7, stronger effect = lower value 0.995 | locus YDL028C, strain MPS1, stronger effect = lower value 0.99 | locus YDL101C, strain DUN1, stronger effect = lower value 0.983 | locus YDL108W, strain KIN28, stronger effect = lower value 0.987 | locus YDL132W, strain cdc53, stronger effect = lower value 0.981 | locus YDL214C, strain PRR2, stronger effect = lower value 1 | locus YDR052C, strain DBF4, stronger effect = lower value 0.987 | locus YDR054C, strain cdc34, stronger effect = lower value 0.989 | locus YDR226W, strain ADK1, stronger effect = lower value 0.98 | locus YDR477W, strain SNF1, stronger effect = lower value 0.994 | locus YER123W, strain YCK3, stronger effect = lower value 0.889 | locus YER133W, strain GLC7, stronger effect = lower value 1 | locus YFL009W, strain cdc4, stronger effect = lower value 0.988 | locus YFL029C, strain CAK1, stronger effect = lower value 0.985 | locus YFR003C, strain YPI1, stronger effect = lower value 0.987 | locus YFR019W, strain FAB1, stronger effect = lower value 0.988 | locus YFR028C, strain CDC14, stronger effect = lower value 0.989 | locus YGR040W, strain KSS1, stronger effect = lower value 1.01 | locus YGR052W, strain FMP48, stronger effect = lower value 1.1 | locus YGR092W, strain DBF2, stronger effect = lower value 0.944 | locus YHR030C, strain SLT2, stronger effect = lower value 0.967 | locus YHR079C, strain IRE1, stronger effect = lower value 1.07 | locus YHR082C, strain KSP1, stronger effect = lower value 1.05 | locus YHR205W, strain SCH9, stronger effect = lower value 1.01 | locus YIL147C, strain SLN1, stronger effect = lower value 0.988 | locus YJL095W, strain BCK1, stronger effect = lower value 1.15 | locus YJL128C, strain PBS2, stronger effect = lower value 0.956 | locus YJL157C, strain FAR1, stronger effect = lower value 1 | locus YJR016C, strain ILV3, stronger effect = lower value 0.996 | locus YJR066W, strain TOR1 (second series), stronger effect = lower value 0.986 | locus YJR066W, strain TOR1, stronger effect = lower value 1.13 | locus YKL048C, strain ELM1, stronger effect = lower value 0.965 | locus YKL067W, strain YNK1, stronger effect = lower value 1.02 | locus YKL101W, strain HSL1, stronger effect = lower value 0.986 | locus YKL193C, strain SDS22, stronger effect = lower value 0.982 | locus YKL203C, strain TOR2, stronger effect = lower value 1.05 | locus YLR113W, strain HOG1, stronger effect = lower value 1.07 | locus YLR133W, strain CKI1, stronger effect = lower value 1 | locus YLR403W, strain SFP1, stronger effect = lower value 1 | locus YML070W, strain DAK1, stronger effect = lower value 1.01 | locus YMR001C, strain CDC5, stronger effect = lower value 0.983 | locus YMR205C, strain PFK2 (second series), stronger effect = lower value 1.01 | locus YMR277W, strain FCP1, stronger effect = lower value 0.99 | locus YNL006W, strain LST8, stronger effect = lower value 0.986 | locus YNL020C, strain ARK1, stronger effect = lower value 0.994 | locus YNL161W, strain CBK1, stronger effect = lower value 0.989 | locus YNL183C, strain NPR1, stronger effect = lower value 1.12 | locus YNL207W, strain RIO2, stronger effect = lower value 0.99 | locus YNL222W, strain SSU72, stronger effect = lower value 0.985 | locus YNL307C, strain MCK1 (second series), stronger effect = lower value 0.999 | locus YOL078W, strain AVO1, stronger effect = lower value 0.986 | locus YOL136C, strain PFK27, stronger effect = lower value 0.994 | locus YOR061W, strain CKA2, stronger effect = lower value 1.01 | locus YOR119C, strain RIO1, stronger effect = lower value 1.02 | locus YOR231W, strain MKK1, stronger effect = lower value 1.09 | locus YOR329C, strain SCD5, stronger effect = lower value 0.99 | locus YPL031C, strain PHO85, stronger effect = lower value 0.973 | locus YPL153C, strain RAD53, stronger effect = lower value 0.983 | locus YPL204W, strain HRR25, stronger effect = lower value 0.975 | locus YPL209C, strain IPL1, stronger effect = lower value 0.987 | locus YPL256C, strain CLN2, stronger effect = lower value 1.04 | locus YPR025C, strain CCL1, stronger effect = lower value 0.991 | locus YPR106W, strain ISR1, stronger effect = lower value 0.996 | locus YPR111W, strain DBF20, stronger effect = lower value 0.992 | strain NNK1, stronger effect = lower value 0.999 | strain TSCII, stronger effect = lower value 0.987
